Screens from PubChem BioAssay.
Mdm2-MdmX inh: human Mdm2/MdmX binding inhibition. actives 3% (n = 330,000). inhibition, % at 8 µM. SaOS-2 split-luciferase Mdm2/MdmX complementation, luminescence. AID 485346. O15151+Q00987;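 active = inhibition of at least 50% at 8 µM in the primary screen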
SKKanGAS inh: inhibitors of SKKanGAS S. pyogenes growth in kanamycin (SK-promoter or general growth effect); AID 1662; inhibition, % at 7.5 µM; BacTiter-Glo, 6 h; actives 1.3% (n = 300,000);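 active = mean replicate score, as percent of positive control median, at least 50; inconclusive = mean below 50 but one replicate at or above 50; inactive = mean and every replicate below 50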;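 also: strain carries kanamycin resistance gene driven by streptokinase promoter and grows in 40 µg/ml kanamycin; loss of luminescence reflects streptokinase promoter inhibition or plain growth inhibition; 0% = median of DMSO wells and 100% = positive control at its reference dose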
CSC inhib: cancer stem cell inhibition; inhibition, % at 7.5 µM; actives 1.1% (n = 300,000); AID 2717; cancer stem cell-like cells viability, luminescence; in the data active = inhibition above about 75%; inconclusive = no clear call, values can overlap the other calls; tested in HMLE shEcad cells
Calb FLC: C. albicans growth modulation with fluconazole; growth inhibition, % (no concentration beside the values); C. albicans CaCi-2 (fluconazole-resistant clinical isolate) + fluconazole, Alamar Blue growth, 48 h; actives 0.57% (n = 300,000);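 active = growth inhibition above about 58% in most replicates, limit read from the data, passing the limit was not always enough; inconclusive = exactly half the replicates above a set limit; inactive = most replicates below a set limit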;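 also: all wells also contain fluconazole at 8 µg/ml as a sub-toxic cotreatment; 0% = median of DMSO wells and 100% = median of geldanamycin control wells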
MPTP inh: inhibitors of mitochondrial permeability transition pore; isolated mouse mitochondria, Ca2+ swelling absorbance, 30 min; inhibition, % at 10 µM; AID 602449; actives 1.4% (n = 360,000);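 active = inhibition of 50% or more, scaled per plate between neutral and stimulator controls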;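 also: 0% = DMSO wells given calcium and 100% = 1 mM EGTA wells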
Beta cell apopt: beta cell apoptosis inhibition; INS-1E cytokine-induced death, ATP luminescence, 48 h; percent of positive-control rescue, neutral wells zero; protection from apoptosis, % (concentration not given with the values); actives 0.8% (n = 300,000);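 active = Every replicate reaches about 75%, or at least half do and their mean reaches it too, limit read from the data; inconclusive = At least half of replicates reach the limit but their mean does not; inactive = Under half of replicates reach the limit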;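 also: 0% = cytokine-treated negative control wells and 100% = positive control rescue; higher means more ATP so stronger rescue from cytokine killing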
Mdm2 MdmX conf: human Mdm2/MdmX binding inhibition, confirmed; AID 489028; shares compounds with Mdm2-MdmX inh; inhibition, % at 8 µM; luminescent assay; actives 55% (n = 10,000); in the data active = inhibition above about 40%
Full FLuc ctr: counter-screen for Mdm2/MdmX inhibitors: full-length luciferase; AID 504607; SaOS-2 full-length luciferase counterscreen, luminescence; inhibition, % at 8 µM; actives 77% (n = 6,200); shares compounds with Mdm2-MdmX inh;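 active = mean inhibition at 8 µM reaching about 37%, which flags the compound as non-specific, limit read from the data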;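 also: p53-null SaOS-2 cells with luciferase driven by a doxycycline-inducible promoter; compound on cells about two nights before reading with doxycycline added after day one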
Active calls of the source: *; ? = inconclusive; . = no result given. Shown are actives, neighbours in structure and some others; about 5.4% of the full set was active somewhere.

SMILES	Mdm2-MdmX inh	SKKanGAS inh	CSC inhib	Calb FLC	MPTP inh	Beta cell apopt	Mdm2 MdmX conf	Full FLuc ctr
Cc1ccc2[nH]c(=O)c(COC(=O)c3cccs3)cc2c1	50.5*	-7.7	.	9.7	0.5	-0.4	8.9	.
Oc1c(C(c2ccc(Cl)cc2)N2CCCC2)cc(Cl)c2cccnc12 (stereo unspecified)	80.0*	79.8*	99.3*	98.5*	3.7	16.5	72.5*	32.9
COc1ccccc1-c1sc2cc3c(cc2c1-c1ccc(O)cc1)OCO3	16.1	.	.	.	2.4	-9.3	.	.
CCc1ccc(N(CC)C(=O)c2ccc3c(Cl)c4c(nc3c2)CCC4)cc1	56.2*	27.8	.	1.5	-2.5	8.8	31.6	.
CN(C)CCNC(=O)/C(=C/c1ccc(-c2cccc(Cl)c2)o1)NC(=O)c1ccccc1	90.8*	-0.9	3.2	-12.3	0.1	16.1	61.4*	44.8*
Cc1onc(-c2ccccc2Cl)c1C(=O)NCc1cccnc1	-23.3	-1.9	6.2	6.7	0.7	-4.0	.	.
CN(Cc1cccc(Cl)c1Cl)C(=O)c1ccc(NC(=O)CC#N)cc1	2.7	4.6	17.2	21.6	1.2	-10.3	.	.
O=C(Nc1ccccc1)c1ccc(Cn2cc(C(F)(F)F)ccc2=O)cc1	13.6	-0.6	6.1	23.1	0.1	5.6	.	.
COc1ccc(/C=C/C(=O)c2ccc3c(c2)OCO3)cc1OC	19.9	.	18.8	.	-1.1	-10.0	.	.
Cc1cccc(-n2nc3c(c2NC(=O)C(C)C)CS(=O)(=O)C3)c1C	10.0	-4.3	-9.3	-5.2	0.0	2.3	.	.
Cc1ccc(S(=O)(=O)N2C(=O)CCC2C(N)=O)cc1 (stereo unspecified)	7.4	-1.8	-9.2	-1.3	-0.9	-4.3	.	.
c1ccc(-c2nc(-c3cccs3)[nH]c2-c2ccccc2)cc1	32.8	1.6	6.8	2.8	4.1	12.5	.	.
CC(C)COc1ccc(C(=O)N(Cc2ccco2)C2CCS(=O)(=O)C2)cc1 (stereo unspecified)	13.9	-2.0	-9.5	-8.7	-0.2	3.5	.	.
CCCCC1CC(CSC(=N)N)OC1=O (stereo unspecified)	-35.1	-3.9	-5.7	-7.3	0.1	.	.	.
Cc1cc(C)n2nc(/C(C#N)=C/c3ccccn3)c(C#N)c2n1	46.2	4.0	10.9	-10.2	-0.6	-2.3	.	.
c1ccc(C(CN2CCOCC2)c2ccccc2)cc1	-4.1	4.0	-18.5	14.1	-0.4	-3.3	.	.
COC(=O)[C@@]12CCCCN1[C@H](c1ccc(-c3ccc(Cl)c(Cl)c3)c(OC)c1)[C@H]1C(=O)N(C)C(=O)[C@H]12	65.3*	.	.	.	1.0	15.7	41.8*	44.2*
COc1cccc(/C=N/Nc2ccc([N+](=O)[O-])cn2)c1O	93.1*	103.9*	122.8*	97.2*	4.3	119.3*	91.2*	52.9*
Cc1cccc(CNc2ncnc3ccc(-c4ccc5c(c4)OCCO5)cc23)c1	66.2*	.	12.5	.	1.1	108.0*	33.0	.
O=C(NCc1cccnc1)c1ccc(-c2ccc(Cl)cc2)o1	2.9	-12.8	12.9	9.2	1.8	-5.0	.	.
O=S(=O)(NCCN1CCOCC1)c1ccc2ccccc2c1	-3.6	.	-12.8	.	-0.9	1.3	.	.
N#CCCNC(=O)Cn1c(COc2ccc(Cl)cc2)nc2ccccc21	-15.3	1.1	-4.3	43.9	0.1	-4.6	.	.
COc1cccc(N=Nc2c(N)[nH]n3c(=O)cc(-c4ccccc4)nc23)c1	61.7*	109.6*	-8.3	5.1	-0.9	26.2	33.7	.
Cc1ccc2oc(C(F)(F)C(F)F)cc(=O)c2c1	24.8	-14.0	-11.8	-8.8	0.5	-5.6	.	.
COc1c(Cl)cc(Cl)cc1/C=C/C(=O)c1ccc(NC(=O)c2cccs2)cc1	98.5*	26.4	102.9*	9.8	18.4	23.3	94.8*	58.6*
SMILES	Mdm2-MdmX inh	SKKanGAS inh	CSC inhib	Calb FLC	MPTP inh	Beta cell apopt	Mdm2 MdmX conf	Full FLuc ctr
COc1ccc(-c2cn(-c3ccccc3)c(=S)[nH]2)cc1OC	94.4*	4.1	-7.0	5.1	-1.0	-5.0	-45.4	.
O=C(CCCc1ccccc1)NCCc1ccccc1	-17.5	2.6	-5.8	-0.2	2.1	-7.6	.	.
Cc1oc2c(cc(NS(=O)(=O)c3ccc(F)cc3)c3ccccc32)c1C(=O)O	-13.7	25.9	.	40.9	1.4	-4.9	.	.
CCc1ccc(NC(=O)C(CC)Sc2nc3cc4c(cc3c(=O)n2Cc2ccco2)OCO4)cc1 (stereo unspecified)	81.0*	3.3	?	-4.7	5.1	66.9	8.7	.
COc1ccc(/C=C2/SC(=S)N(CCCC(=O)Nc3ccc(O)cc3)C2=O)cc1	88.1*	7.2	32.5	-2.7	7.6	-13.3	90.4*	56.0*
Cc1cc(C(=O)OCC(=O)N2CC(C)OC(C)C2)ccc1[N+](=O)[O-] (stereo unspecified)	22.9	-0.6	-9.7	-14.5	-0.3	-1.3	.	.
CC(=O)N1CCc2c(sc(NC(=O)CCS(=O)(=O)c3ccc(C)cc3)c2C#N)C1	52.4*	-2.5	1.3	3.2	0.1	20.2	40.9*	77.8*
Cn1c(N)c(C(=O)CSc2nc3ccccc3c(=O)n2Cc2ccccc2)c(=O)n(C)c1=O	89.4*	-0.2	-1.7	6.9	1.2	4.6	44.1*	90.3*
Cc1nnn(-c2nonc2N)c1C(=O)N/N=C/c1ccccc1O	55.8*	-3.3	24.4	-5.1	-0.7	85.0*	61.0*	50.9*
CCOC(=O)N1CCN(S(=O)(=O)c2ccc(C(=O)NNc3nc4c(C)cccc4s3)cc2)CC1	52.8*	22.0	.	0.1	3.1	54.5	41.0*	47.2*
COc1cccc(/C=N/NC(=O)c2c(C)nc3ccc(Br)cn23)c1O	66.7*	66.5*	89.3*	108.8*	4.7	81.6*	73.6*	32.3
Cc1sc(NC(=O)c2ccccc2)c(C(c2ccc(Cl)cc2)N2CCN(CCO)CC2)c1C (stereo unspecified)	54.5*	2.5	26.6	61.1	-2.2	-6.0	36.9	84.1*
CCOC(=O)c1ccc(N2CCCCC2)c(NS(=O)(=O)c2ccc(C)cc2)c1	58.8*	-15.5	53.5	-2.3	1.8	17.0	46.1*	66.7*
Cc1nccc(-c2cccc(N/N=C(\C#N)C(=O)c3ccccc3)c2)n1	43.6	17.7	24.3	13.6	33.7	31.0	.	.
COc1cc([C@H]2c3[nH]c4ccccc4c3C[C@H]3C(=O)N4[C@@H](c5cc(OC)c(OC)c(OC)c5)c5[nH]c6ccccc6c5C[C@H]4C(=O)N23)cc(OC)c1OC	79.4*	15.1	-5.7	6.3	1.5	13.4	29.2	.
CCOC(=O)c1c(NC(=O)/C=C/C(=O)O)sc(C)c1-c1ccc(C)c(C)c1	38.5	13.6	55.3	47.1	-0.7	.	.	.
